Rows were chosen to be rich in hits. Some 28% of all compounds tested hit in one or more screens of this group.
CYP2C19 act – increases human CYP2C19 enzyme activity; P33261; activation factor at 5 µM; recombinant CYP2C19, luciferin-H EGE luminescence; hits give high values; 0 = fully inhibited enzyme, 1 = untreated enzyme; 96,000 tested, under 10 active;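 active = activation factor of at least 2 at 5 µM in the primary screen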;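 note: 0 = wells with 2.5 mM tranylcypromine and 1 = vehicle-only wells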
Target sequence (P33261 whole entry, looked up): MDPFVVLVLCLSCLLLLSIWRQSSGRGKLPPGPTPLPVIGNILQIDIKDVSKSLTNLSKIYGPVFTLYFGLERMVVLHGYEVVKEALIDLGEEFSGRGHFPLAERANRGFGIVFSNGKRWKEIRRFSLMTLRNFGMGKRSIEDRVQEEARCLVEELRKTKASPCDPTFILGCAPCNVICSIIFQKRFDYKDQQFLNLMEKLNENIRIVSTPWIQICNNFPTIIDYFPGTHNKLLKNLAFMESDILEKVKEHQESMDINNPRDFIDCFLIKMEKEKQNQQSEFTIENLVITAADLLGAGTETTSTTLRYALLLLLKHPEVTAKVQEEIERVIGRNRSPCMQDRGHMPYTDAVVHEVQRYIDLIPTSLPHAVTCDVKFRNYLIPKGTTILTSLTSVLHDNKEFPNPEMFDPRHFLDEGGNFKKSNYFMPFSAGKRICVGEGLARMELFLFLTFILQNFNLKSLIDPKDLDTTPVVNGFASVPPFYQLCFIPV
CYP2C9 activ – activators of human CYP2C9 | recombinant CYP2C9, luciferin-H conversion, luminescence; hits give high values; factor 1 = untreated enzyme, 0 = blocked | 1.4% of 96,000 active | activation factor at 5 µM | AID 1024;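 active = activation factor of 2 or more for CYP2C9 at a 5 µM dose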;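 note: 0 = sulfaphenazole-blocked wells and 1 = vehicle-only wells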
CYP2C19 inhib – human CYP2C19 inhibition; inhibition, % at 5 µM; P33261; CYP2C19 Supersomes, luciferin-H EGE luminescence, 30 min; 21% of 96,000 active;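 active = CYP2C19 inhibition above a set limit at 5 µM in the primary screen, cut at about 50% in these data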;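 note: plate controls were negative control wells for no effect and 2.5 mM tranylcypromine positive control for full effect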
CYP2C9 inh – blocks human cytochrome P450 2C9; CYP2C9 Supersomes, luciferin-H conversion, luminescence; P11712; 20% of 96,000 active; inhibition, % at 5 µM;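 active = blocking of liver enzyme CYP2C9 beyond about 50% at 5 µM, limit read from the data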
Pyk2 oligo antag – antagonists of human Pyk2 oligomerization. Q14289. Q293 cells, Pyk2 FERM NanoBiT luminescence; hits give low values. z-score (the deposit names both 25 µM and 10 µM). 0.83% of 99,000 active. AID 1347419;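 active = Z-score of -3 or lower, scaled per plate to the spread of control and sample wells; inactive = z-score above -3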;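 note: negative z-score means lost luminescence so less FERM oligomerization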
Active calls of the source: *; nt = no result shown.

SMILES | CYP2C19 act | CYP2C9 activ | CYP2C19 inhib | CYP2C9 inh | Pyk2 oligo antag
O=C(CSc1nnc(-c2ccco2)n1-c1ccccc1)N1CCOCC1 | 1.1 | 1.1 | -7.0 | -14.2 | 0.26
CCCSc1nnc2nc3c(nn12)c1ccccc1n3C | 1 | 1 | -2.6 | 1.5 | nt
O=c1c2[nH]c3ccccc3c2ncn1Cc1ccncc1 | 0.6 | 0.5 | 37.7 | 45.3 | 0.11
O=[N+]([O-])c1cccc(/C=N/Nc2cc(Cl)nc(-c3ccccc3)n2)c1 | 1 | 0.8 | 3.8 | 17.8 | -2.3
CN(c1nc(-c2ccccc2)cs1)C1CCS(=O)(=O)C1 (stereo not drawn) | 0.4 | 0.8 | 58.1* | 17.5 | 0.07
Cn1ncc(N=Cc2ccccc2)c1C(=O)Nc1cccc(Cl)c1 | 1.1 | 0.4 | -15.0 | 55.7* | 0.07
Cc1cc(C)c(C#N)c(SC2CCCCC2=O)n1 (stereo not drawn) | 0.4 | 1.2 | 61.1* | -18.1 | 1.83
CCn1c(NN)nc2sc3c(c2c1=O)CCC3 | 0.3 | 0.2 | 74.7* | 78.9* | 0
CCOC(=O)N1CCC(n2c(SCC(=O)NCc3ccccc3)nc3ccccc3c2=O)CC1 | 0.4 | 0.5 | 59.6* | 53.4* | -0.32
COc1ccc(OC)c(C(c2nnnn2C2CCCC2)N2CCc3ccccc3C2)c1 (stereo not drawn) | 0.2 | 0.5 | 80.1* | 54.0* | -1.2
Cn1c(SC/C=C/c2ccccc2)nnc1-c1ccco1 | nt | nt | nt | nt | -0.02
CC(CCc1ccccc1)NCc1ccncc1 (stereo not drawn) | 0 | 0.2 | 95.6* | 83.3* | 3.01
C=CCOc1c2ccc(C(=O)NCCc3ccc(C)cc3)cc2nn1C | 0.9 | 0.8 | 13.1 | 20.4 | nt
COc1ccc(Cn2c(-c3ccc(OC)cc3)nc3ccccc32)cc1 | nt | nt | nt | nt | -0.38
Cc1c(C2OC(=O)C3(CCCCC3)C(=O)C2(C)C)c(=O)n(-c2ccccc2)n1C (stereo not drawn) | 0.7 | 0.9 | 29.8 | 5.4 | 0.27
O=C(CSc1ncnc2ccccc12)Nc1ccc(N2CCOCC2)cc1 | 1.2 | 1 | -15.9 | -0.2 | nt
CCCCC(CC)CNC(=O)C1CCCN(S(=O)(=O)c2cnc[nH]2)C1 (stereo not drawn) | 0 | 0.1 | 100.4* | 92.7* | nt
COc1ccccc1/C=N/N(C(C)=O)c1nc(-c2ccc(F)cc2)cs1 | 0.8 | 0.7 | 24.4 | 28.7 | -0.39
Cc1onc(-c2c(Cl)cccc2Cl)c1C(=O)N1CCCc2ccccc21 | 0.1 | 0.2 | 90.9* | 82.1* | -1.4
Cc1ccc(/C=N/c2sc3c(c2C#N)CCC3)o1 | 1 | 0.8 | 3.7 | 23.3 | 0.41
CCCCNC(=O)CCn1c(=O)c2ccccc2n(CC(=O)N2CC(C)CC(C)C2)c1=O (stereo not drawn) | 0.6 | 0 | 39.4 | 95.2* | -0.6
COc1ccc(S(=O)(=O)NCC(c2cccnc2)N2CCN(c3ccccc3OC)CC2)cc1C (stereo not drawn) | 0.3 | 0.6 | 73.5* | 43.0 | -1.78
CCc1cc(=O)oc2c(C)c(O)c(CN(C)C)cc12 | 1 | 1 | -0.8 | 3.7 | -0.29
CC(C)Sc1nc2sc3c(c2c2nnc(SCC(=O)NCc4ccco4)n12)CCCC3 | 0.2 | 0.1 | 77.4* | 93.7* | -1.77
O=C(Nc1nnc(C(F)(F)F)s1)c1cccnc1 | nt | nt | nt | nt | -0.52
SMILES | CYP2C19 act | CYP2C9 activ | CYP2C19 inhib | CYP2C9 inh | Pyk2 oligo antag
CC(C)(C)OC(=O)NCCc1nnc(SCC(=O)Nc2cccc(Cl)c2)o1 | 0.7 | 0.7 | 34.9 | 27.9 | 2.21
CC(=O)CSc1nc2ccccc2o1 | nt | nt | nt | nt | -0.76
CC(C)NC(=O)C1CC(=O)N(C(C)c2ccccc2)C1 (stereo not drawn) | 1.1 | 1.1 | -6.4 | -12.8 | 1.28
COc1ccc(/C=N/NC(=O)c2ccoc2C)cc1COc1ccc(Cl)cc1 | 0.9 | 0.6 | 14.4 | 36.9 | -0.37
Cc1nnc(-c2cnn(-c3ccccc3)c2N)n1Cc1ccccc1 | 1 | 1.1 | -1.4 | -9.9 | -0.58
CCOC(=O)c1cc2c(=O)n3cccc(C)c3nc2n(Cc2ccco2)c1=NC(=O)c1ccccc1 | nt | nt | nt | nt | -1.28
COc1nnc(-c2ccc(N3CCOCC3)c(NC(=O)C3CCCCC3)c2)c2ccccc12 | 0.8 | 0.6 | 24.2 | 41.1 | -0.48
O=C(NCc1cccc(F)c1)C1CCN(S(=O)(=O)Cc2ccccc2)CC1 | 0.9 | 1 | 12.2 | -2.0 | 0.82
COC(=O)[C@H](CCSC)NC(=O)Nc1ccc(OC)cc1OC | 0.9 | 1.2 | 14.9 | -24.3 | 1.07
CC(C)(C)c1cc(NC(=O)COC(=O)c2ccc3c(=O)n4c(nc3c2)CCC4)n(-c2ccccc2)n1 | 0.2 | 0.2 | 77.0* | 82.0* | 0.99
CCOC(=O)N1CCN(C(c2ccc(F)cc2)c2sc3nc(C)nn3c2O)CC1 (stereo not drawn) | 0.9 | 1 | 7.9 | -4.5 | nt
O=C(c1ccc(CN2CCOCC2)cc1)N1CCN(c2ccccc2)CC1 | nt | nt | nt | nt | -1.22
O=C(CCN1CCC(c2ccccc2)C1)c1ccccc1 (stereo not drawn) | 0.1 | 0.4 | 88.5* | 57.9* | 0.8
CC(CC(=O)N1CCc2ccccc21)c1ccccc1 (stereo not drawn) | 0.1 | 0.8 | 93.6* | 15.5 | 0.12
Cc1csc(NC(=O)C2CCCN(S(=O)(=O)c3ccc4c(c3)oc(=O)n4C)C2)n1 (stereo not drawn) | 0.5 | 0.5 | 51.6* | 49.0 | nt
Cc1cc(C)n(-c2ccc(C(=O)OCC(=O)Nc3ccc(S(=O)(=O)N4CCOCC4)cc3)cc2)n1 | 0.1 | 0.3 | 87.9* | 71.2* | 1.57
Cn1cc(-c2nnnn2-c2ccccc2)c(=O)c2ccccc21 | 0.9 | 1.2 | 9.3 | -16.4 | -0.05
COc1ccc(NC(=O)c2ccc(C)cc2Cl)c([N+](=O)[O-])c1 | 0.7 | 3.6* | 34.6 | -258.8 | -0.82
CC(C)NC(=O)CSc1nnc(-c2ccncc2)n1-c1ccccc1 | 0.1 | 0.4 | 91.8* | 58.5* | 0.31
C=CCN(CC=C)C(=O)C1CC(=O)N(c2ccc(Br)cc2)C1 (stereo not drawn) | 0.4 | 0.8 | 62.7* | 24.3 | -1.41
S=C(NCc1cccnc1)Nc1cccc(Cl)c1 | 0.3 | 0.3 | 72.9* | 66.1* | 1.07
CCOC(=O)C1=C(C)N=c2s/c(=C/c3ccco3)c(=O)n2C1c1cccc(OC)c1 (stereo not drawn) | 0.8 | 0.6 | 16.8 | 35.3 | nt
CCCCCCCCSc1nnc(CSc2nc3nc(C)cc(C)n3n2)o1 | 0.8 | 0.8 | 15.7 | 21.0 | 0.14
CN(C)[C@H]1N(C(=O)c2ccc(Br)cc2)N=C2c3ccccc3S(=O)(=O)N21 | 0.6 | 0.4 | 44.7 | 56.8* | -2.04
CC(=O)NC(CCS(C)(=O)=O)C(=O)Nc1ccc(C)c(F)c1 (stereo not drawn) | 1.1 | 1.2 | -6.2 | -19.1 | 0.68
c1ccc(Oc2cccc(CN3CCCCC3)c2)cc1 | 0.5 | 1.1 | 50.0* | -8.5 | 0.22
Cc1cc(S(=O)(=O)NCC(C)C)ccc1OCC(=O)N1CCOCC1 | 1.1 | 1.1 | -12.8 | -13.0 | -0.1
CCOC(=O)c1sc(C)c2c1NC(C)(c1ccccc1)NC2=O (stereo not drawn) | 0.8 | 0.3 | 17.8 | 68.4* | -0.32
Cc1nc(CNS(=O)(=O)c2ccc3c(c2)OCCO3)cs1 | 0.1 | 1.2 | 86.6* | -22.8 | 1.43
Cc1cc(C(F)(F)F)nc(SCC(=O)NC2CC3CCC2C3)n1 (stereo not drawn) | 0.2 | 2.1* | 82.9* | -111.3 | -0.02

Compound activity (PubChem)
